Several values for one entry are separate records, joined by “and”; a condition that tells them apart may be missing. Equal entries are not always repeated. Screen size: about 16,000 compounds; about 40 (0.2%) were called active. About 1% were inconclusive and are not listed. What follows is part of a selection rich in actives, with near analogues and random picks from the rest. A number with no mark means an inactive call. Calls follow the shape of the dose curve; as a rule, active = well fitted activation curve with a large enough effect; inconclusive = small, poorly fitted or top-dose-only effect, or another doubt; inactive = no such curve, though single readings can be large or run the other way.
% is scaled to controls: 0 for no effect and ±100 for the full control effect; potency is read from the fitted curve at half-maximal effect.

For the experiment, the target named is Rap guanine nucleotide exchange factor 4 (Homo sapiens) (UniProt Q8WZA2). Nature of the experiment: Validation qHTS for agonist of cAMP-regulated guanine nucleotide exchange factor 4 (EPAC2).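 As to activation: exchange makes BODIPY-GDP fluorescence drop when released from Rap1B; series mostly up to about 150 µM.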 The conditions noted are these: EPAC2 Rap1B BODIPY-GDP exchange, fluorescence; activation: active compounds read high. An excerpt: Principle Investigator: Xiaodong Cheng Ph.D.
Rap guanine nucleotide exchange factor 4 (Homo sapiens), sequence (Q8WZA2 whole entry, looked up): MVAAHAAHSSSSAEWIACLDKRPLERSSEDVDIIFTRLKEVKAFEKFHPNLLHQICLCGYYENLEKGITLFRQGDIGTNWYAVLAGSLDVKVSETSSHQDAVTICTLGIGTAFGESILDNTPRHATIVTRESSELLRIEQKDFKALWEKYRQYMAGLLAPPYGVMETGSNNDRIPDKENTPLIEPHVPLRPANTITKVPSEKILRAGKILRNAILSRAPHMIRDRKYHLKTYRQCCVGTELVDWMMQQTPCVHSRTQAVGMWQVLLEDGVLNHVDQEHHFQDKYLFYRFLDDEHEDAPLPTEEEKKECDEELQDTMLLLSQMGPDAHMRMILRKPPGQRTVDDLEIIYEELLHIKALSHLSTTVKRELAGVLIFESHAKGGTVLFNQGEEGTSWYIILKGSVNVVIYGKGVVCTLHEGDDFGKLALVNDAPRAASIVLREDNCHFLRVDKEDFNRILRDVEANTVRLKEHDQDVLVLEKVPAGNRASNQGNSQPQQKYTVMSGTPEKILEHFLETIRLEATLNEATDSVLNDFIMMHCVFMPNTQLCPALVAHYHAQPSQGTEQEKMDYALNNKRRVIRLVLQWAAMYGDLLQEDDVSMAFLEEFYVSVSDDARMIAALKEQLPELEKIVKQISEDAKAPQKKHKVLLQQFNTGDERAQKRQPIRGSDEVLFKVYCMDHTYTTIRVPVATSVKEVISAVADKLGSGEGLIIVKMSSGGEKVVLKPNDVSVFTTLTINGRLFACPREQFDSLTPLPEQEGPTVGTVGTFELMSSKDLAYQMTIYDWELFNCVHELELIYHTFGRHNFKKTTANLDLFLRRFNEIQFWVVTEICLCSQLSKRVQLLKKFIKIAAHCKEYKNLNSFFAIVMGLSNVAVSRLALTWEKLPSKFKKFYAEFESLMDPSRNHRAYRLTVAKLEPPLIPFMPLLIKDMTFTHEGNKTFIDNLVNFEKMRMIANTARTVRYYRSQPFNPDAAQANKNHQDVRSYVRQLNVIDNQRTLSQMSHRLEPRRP
The University of Texas Medical Branch, […], TX
In multi-cellular eukaryotic organisms, the effects of cAMP are transduced by two ubiquitously-expressed intracellular cAMP receptors, the classic protein kinase A/cAMP-dependent protein kinase (PKA/cAPK) and the more recently discovered exchange protein directly activated by cAMP/cAMP-regulated guanine nucleotide exchange factor (EPAC/cAMP-GEF). Both PKA and EPAC are ubiquitously expressed in all tissues, and an increase in intracellular cAMP levels will lead to the activation of both PKA and EPAC. Therefore, careful dissections of the individual role and relative contribution of EPAC and PKA within the overall cAMP signaling in various model systems are critical for further elucidating the mechanism of cAMP signaling. To date no EPAC-specific antagonists and agonist, as well as isoform-specific agonists have been reported, and developing EPAC-specific pharmacological probes to determine the physiological functions that EPAC play in the overall cAMP-mediated signaling remains a major challenge within the research field. Furthermore, identified regulators of EPAC may lead to new mechanism-based therapeutic strategies specifically targeting the EPAC / cAMP-signaling components as EPAC has been implicated to play important roles in major human pathological conditions such as diabetes, heart disease, and cancer.
This qHTS will be used to screen the Molecular Libraries Small Molecule Repository (MLSMR) as a concentration-titration series using the NCGC unique quantitative screening (qHTS) platform to find activators for EPAC1. In addition, this assay will also be used as a counterscreen for the EPAC2 qHTS. This fluorescent based assay is developed and validated for EPAC1 that measures exchange using EPAC effector Rap1 complex with BODIPY-GDP, a GDP analog with a tethered fluorophores. Activators are identified by monitoring the change in fluorescence signal as the exchanged free BODIPY-GDP has a reduced fluorescence compared to Rap1-bound BODIPY-GDP. Increase in signal (activation) is the desired outcome for the EPAC1 agonist while no activity in this assay is desired for the EPAC2 agonist counterscreen.
[1] de Rooij, J., Zwartkruis, F. J., Verheijen, M. H., Cool, R. H., Nijman, S. M., Wittinghofer, A., and Bos, J.L. (1998) Nature 396, 474-477.
Briefly, three uL of reagents (100 nM EPAC2, 250 nM RAP1B-BODIPY-GDP, 50 uM GDP) were dispensed into a 1536-well Greiner black solid-bottom medium binding assay plate. Controls and test compounds (23 nL) were transferred to the plate via a Kalypsys pin tool equipped with a 1536-pin array. The plates were centrifuged at 1,000 rpm for 15 seconds followed by 5 minute incubation at room temperature. The assay plates were read at 5 minute intervals for 30 minutes in the ViewLux plate reader using 480nm excitation and 540nm emission filters. The results were normalized to the agonist positive control of 6.5 mM cAMP.
Regarding `CN(CCO)C(=O)c1cn(C2CCCN(Cc3ccc(C(F)(F)F)cc3)C2)nn1` (centres undefined), the activation was -15.8%.
On the same count and under the same terms, then `CC(C)C[C@@H](CC#N)N1CCN(Cc2ccccc2)CCC1=O`, with -11.1%; and `CN(C)Cc1ccccc1-c1cncnc1Nc1ccncc1`, with 2.36%.
Same read-out and setting: the value for `N[C@@H](Cn1cc(I)c(=O)n(Cc2ccc(C(=O)O)cc2)c1=O)C(=O)O` was 2.18%; that for `COc1ccc2[nH]cc(CCNc3nc(-c4c(C)noc4C)nc4ccccc34)c2c1` was 6.86%; that for `O=C(c1cccc(F)c1)N1CCC2(CC1)CN(c1ccccc1)C2` was 4.44%.
For `O=c1c(-c2ccccc2)nc2cnc(Oc3ccccc3)nc2n1Cc1cccs1`, the activation is -18.6%.
Same read-out and setting: the value for `C[N+](C)(CCOc1ccccc1)Cc1cccs1` was -2.61%; that for `CN(C)CCc1c[nH]c2ccc(CS(=O)(=O)N3CCCC3)cc12` was -8.07%; that for `O=c1c(-c2ccc(F)cc2)nc2cnc(Oc3cccc(Cl)c3)nc2n1C[C@H]1CCCO1` was 10.2%.
With `COc1cc2c(cc1OC)C(=O)N(C)CC2`, the activation is -9.91%.
Still for that read-out and setting: then `COC(=O)c1ccccc1C(=O)NCC1Cc2cc(-c3nc(C)cnc3C)ccc2O1` (centres undefined), with -20.8%; and `COc1cccc2c1C(=O)c1c(O)c3c(c(O)c1C2=O)C[C@@](O)(C(=O)CO)C[C@@H]3O[C@H]1C[C@H](N)[C@H](O)[C@H](C)O1`, with -17.2%; and `Nc1ccc(O)cc1`, with 25.8% and 23.8%.
`Cc1cc(/C=C/c2ccnc3ccccc23)ccc1N(C)C`: the Potency is 50.1 µM (active).
Turning to `OCC1OC(n2cnc3c(Cl)nc(Cl)nc32)C(O)C1O` (centres undefined), the activation is -15.7%.
The same measure, in the same setting: then `COc1cccc(CNC(=O)c2c(OC)cc(=O)n3c2CCN(C(=O)c2csc(C)n2)CC3)c1`, with 1.41%; and `CN(C)c1ccc(/C=C/c2ccc3cc(N(C)C)ccc3n2)cc1`, with 0.661%; and `c1ccc2nc3ccccc3cc2c1`, with -8.02%.
As for `CC(=O)[C@]1(O)Cc2c(O)c3c(c(O)c2[C@@H](O[C@H]2C[C@H](N)[C@H](O)[C@H](C)O2)C1)C(=O)c1ccccc1C3=O`, the Potency was 100 µM (active).
On to `CCCN(CCC)c1ccc(/C=C/c2ccnc3ccccc23)cc1`, for which the Potency was 100 µM (active).
With `Cc1cc(=O)oc2c(O)c(O)ccc12`, the activation was -5.12%.
The same measure, in the same setting: then `COC(=O)C1[C@H]2SC(C)(C)C(C(=O)OC)N2C(=O)N1Cc1ccccc1` (some centres undefined), with -17.5%.
Consider `C[C@@H]1CN(Cc2ccc3c(c2)CN(Cc2cccc4c2OCO4)CCO3)C[C@H](C)O1`, for which the activation is -2.91%.
With `CC(=O)OC1CCC2(C)C3CC(=O)C4(C)C(CC5OC6(CCC(C)CO6)C(C)C54)C3CC[C@H]2C1` (some centres undefined), the activation is -13.5%.
Still for that read-out and setting: then `COCCn1c(=O)c(C)nc2cnc(OC)nc21`, with -6.26%.
Same read-out and setting: then `Cc1oc(-c2ccccc2NC(=O)C2CCCO2)nc1CNC(=O)c1[nH]c2c(C)ccc(C)c2c1C` (centres undefined), with 8.6%; and `COCCn1c(=O)c(CCc2ccccc2)nc2cnc(N3CCN(C)CC3)nc21`, with -2.75%; and `Cn1c(C(c2cc3ccccc3n2C)c2cc3ccccc3n2C)cc2ccccc21`, with 11.4%.
On the same count and under the same terms, the value for `O=S1(=O)CCOCCCN1Cc1cccc(F)c1` was -1.25%.
As to `COc1ccc(C(=O)N2CCC[C@@]3(CCN(c4ncccn4)C3)C2)cc1`, the activation is -15.1%.
On the same count and under the same terms, then `O=C(C[N+]12CCCc3cccc(c31)CCC2)c1ccccc1`, with -2.28%.
As for `O=C(c1cc(C(F)(F)F)cc(C(F)(F)F)c1)N1CCC2(CCCN(Cc3ccccc3)C2)CC1`, the activation is -6.26%.
The same measure, in the same setting: the value for `CC(C)(CNC(=O)c1cnn(-c2nccc(-c3ccccc3F)n2)c1C1CC1)N1CCOCC1` was -17.8%; that for `CCOC(=O)C[C@H]1c2cc(F)ccc2S(=O)(=O)N1C1CCCC1` was -9.78%.
On to `COc1ccccc1/C=C\C(=O)OC[C@@H]1CCCN2CCCC[C@H]12`, for which the activation is -21.1%.
With `COc1cccc(Nc2ncc3nc(-c4cccs4)c(=O)n(-c4ccccc4)c3n2)c1`, the Potency was 50.1 µM (active).
Turning to `O=c1c(-c2ccc(Cl)cc2)nc2cnc(N3CCOCC3)nc2n1Cc1ccc(F)cc1`, the activation was -11.5%.
Same read-out and setting: the value for `O=C(O)COc1ccc(CCNS(=O)(=O)c2ccccc2)s1` was 2.15%.

Source of the values: PubChem BioAssay AID1645887 (National Center for Advancing Translational Sciences (NCATS), 2021).
